# Compounds without any hit were thinned out: in the full panel of roughly 83,000, 20% have a hit.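 Single-dose data. Exposure time 48 hours. Values below 10 considered active.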 A number with no mark means an inactive call. Calls of active or inactive are those of the source.
# Experiments:
# Test in all cases: NCI-60 one-dose screen, 48 h (100 = growth as untreated, 0 = no growth, -100 = all killed)
# Conditions in all cases: 10 µM unless noted
# RPMI-8226 leukemia = test system: RPMI-8226 leukemia
# OVCAR-8 ovarian = test system: OVCAR-8 ovarian
# OVCAR-5 ovarian = test system: OVCAR-5 ovarian
# OVCAR-4 ovarian = test system: OVCAR-4 ovarian
# SK-OV-3 ovarian = test system: SK-OV-3 ovarian
# IGROV1 ovarian = test system: IGROV1 ovarian
# OVCAR-3 ovarian = test system: OVCAR-3 ovarian
# NCI/ADR-RES ovarian = test system: NCI/ADR-RES ovarian
# T-47D breast = test system: T-47D breast
# HS 578T breast = test system: HS 578T breast
SMILES,growth (RPMI-8226 leukemia),growth (OVCAR-8 ovarian),growth (OVCAR-5 ovarian),growth (OVCAR-4 ovarian),growth (SK-OV-3 ovarian),growth (IGROV1 ovarian),growth (OVCAR-3 ovarian),growth (NCI/ADR-RES ovarian),growth (T-47D breast),growth (HS 578T breast)
c1ccc(CNc2nc(Nc3ccccc3)nc3ccccc23)cc1,45.4%,34.9%,72.8%,36.8%,3.4% (active),63.2%,39.6%,62.3%,77.4%,
COc1ccc(/C=C/C(=O)c2c(C)nc3ccccc3c2/C=C/c2ccccc2)c(OC)c1,66.1%,76.1%,88.2%,66.5%,94.3%,47.5%,84.8%,85.9%,55%,
COc1ccc(N(C)c2nc(N)nc3sc4c(c23)CCCC4)cc1,25.3%,14%,49.8%,36.2%,20.7%,17.2%,1.77% (active),2.25% (active),70.3%,26.9%
O=C1/C=C/[C@@H](O)[C@@H]2C[C@@H](O)C[C@H]2/C=C/CCCCO1,-39.2% (active),12.5%,36.6%,20.9%,13%,,-31.3% (active),9.26% (active),-11.1% (active),
CCCCc1c(CCC)c(=N)c2ccccc2n1C,29.9%,65.5%,99.6%,73.4%,99.1%,,90.9%,85.4%,85.9%,
COC(=O)c1c2c(c(C)[n+]([O-])c1C)C(=O)C=C(NCc1ccccc1)C2=O,-0.203% (active),4.33% (active),-63.3% (active),-95% (active),,-56.6% (active),-35.4% (active),-14% (active),,-30.6% (active)
Nc1nc(-c2cnccn2)nn1-c1nc2ccccc2s1,82%,99.9%,104%,97.7%,,100%,108%,101%,,99.3%
COC(=O)/C(=C\c1c(-c2ccccc2)[nH]c2ccccc12)S(C)(=O)=O,-14.8% (active),36.7%,83.5%,63.9%,39.8%,,-46% (active),-13% (active),27%,-9.62% (active)
C=C1C(=O)O[C@H]2[C@H]1CC/C(COC(=O)/C=C\C(=O)O)=C\CC[C@@]1(C)O[C@@H]21,114%,101%,93.8%,113%,,107%,113%,101%,100%,103%
O=C1C(Cl)=C(NCc2ccco2)C(=O)c2ccccc21,38.9%,93.7%,116%,85.4%,,57.6%,84.6%,84.6%,69.1%,89.6%
CCOc1ccc2nc(C)cc(Nc3ccc(Br)cc3)c2c1,82.6%,97.9%,97.7%,82.2%,101%,,107%,95.4%,97.1%,117%
COc1ccc(C2=C(c3cccc(OC)c3)C(=O)c3ccc(C)nc3C2=O)cc1,47.2%,42.3%,104%,-95.8% (active),,43%,7.59% (active),17.1%,-41.4% (active),52.5%
Clc1ccc(COc2ccc(Nc3ncnc4onc(-c5ccccc5)c34)cc2)cc1,74.8%,92.2%,92.8%,7.69% (active),,83.4%,92.8%,77%,77%,82.1%
Cc1ccc(C2CC(c3ccc(Nc4nc(NCCO)nc(Nc5ccc(Cl)cc5)n4)cc3)=NN2c2cc(Cl)cc(Cl)c2)cc1 (stereo unspecified),101%,97.4%,94.2%,102%,,87.8%,102%,105%,,68.3%
N#CC(C#N)=Cc1c(-c2ccccc2)[nH]c2ccccc12,-24.8% (active),32.4%,75.3%,65.7%,25.3%,,-27.5% (active),16.2%,38.6%,
Fc1cccc(COc2ccc(Nc3ncnc4onc(-c5ccccc5)c34)cc2)c1,12.5%,29.2%,9.86% (active),43.3%,,24.5%,0.458% (active),46.5%,,-16.7% (active)

SMILES,growth (RPMI-8226 leukemia),growth (OVCAR-8 ovarian),growth (OVCAR-5 ovarian),growth (OVCAR-4 ovarian),growth (SK-OV-3 ovarian),growth (IGROV1 ovarian),growth (OVCAR-3 ovarian),growth (NCI/ADR-RES ovarian),growth (T-47D breast),growth (HS 578T breast)
Cc1cccc2c(=O)c3c(sc12)c(NCCN)nc1ccccc13,-37.9% (active),-25% (active),-46.9% (active),-24.4% (active),,-70.1% (active),-89.6% (active),-45.5% (active),,37.1%
Cc1ccc(NC2=CC(=O)C(=O)c3ccccc32)c(C)c1,56.7%,27.9%,80.3%,48.1%,,35.6%,-15.6% (active),15.6%,,79.5%
COC(=O)/C(=C\c1c(C)[nH]c2ccccc12)S(=O)(=O)c1ccccc1,-45.8% (active),4.29% (active),33.6%,53%,22.6%,,-19.8% (active),4.6% (active),17.8%,-29.7% (active)
CCCCN1CCN(c2ccc3nc(-c4ccc5nc(-c6ccc(OC)c(OC)c6)[nH]c5c4)[nH]c3c2)CC1,-19% (active),3.24% (active),13.7%,-46.1% (active),,-13.2% (active),-46.8% (active),91%,17.6%,-18.7% (active)
CNC(=O)c1cc(Oc2ccc(CC(=O)Nc3cc(C(C)(C)C)cn3C)cc2)ccn1,53.1%,65.2%,116%,48.9%,,67%,81.6%,72.4%,,86.9%
Cc1ccc2c(n1)C(=O)C(Oc1ccc(Br)cc1)=CC2=O,78.7%,92.3%,114%,94.5%,,104%,84.2%,95.8%,,100%
Cc1ccc(C(=O)c2oc3ccc4c(C)cc(=O)oc4c3c2C)cc1,0.992% (active),8.23% (active),66%,33.9%,46.9%,,28.7%,29.5%,14.8%,86.5%
C=CCN1C(=O)/C(=c2\sc3n(c2=O)NC2C(N=3)N(CC)C(=O)N2CC)c2ccccc21 (stereo unspecified),66.1%,48.2%,44.2%,39.2%,,34.2%,22.5%,18.7%,54.4%,29.4%
O=C1/C(=C/c2ccc(O)cc2)COc2ccc(O)c(O)c21,-6.76% (active),17.6%,43.7%,43.7%,,8.79% (active),-8.96% (active),27.2%,,47.4%
CC1=NCC2NC(=O)NC(C)=C12 (stereo unspecified),100%,105%,97.4%,106%,,97%,105%,106%,113%,93.6%
N#C/C(=C\c1c(-c2ccccc2)[nH]c2ccccc12)S(=O)(=O)c1ccccc1,-43.1% (active),43.3%,75.1%,83%,30.5%,,-27.9% (active),7.91% (active),38.9%,15.9%
NC(CCc1nc2ccccc2c(=O)[nH]1)C(=O)O (stereo unspecified),101%,104%,105%,103%,,99.1%,119%,110%,,102%
COc1ccc(-c2cn3c(C(=O)Nc4ccccc4Cl)c(-c4ccccc4)c4c3n2CCCC4)cc1,68.5%,83.6%,79.8%,74.6%,86.4%,,84.1%,81.7%,78.9%,114%
S=C1NC2(c3ccccc3)CCC(=S)N2c2ccccc21 (stereo unspecified),103%,100%,103%,105%,,106%,119%,109%,106%,101%
COC(=O)/C(CCC=C(C)C)=C1\[C@@H](OC(C)=O)C[C@@]2(C)[C@H]1C[C@@H](O)[C@H]1[C@@]3(C)CC[C@H](NCc4ccccc4)[C@@H](C)[C@@H]3CC[C@@]12C,16.9%,76.1%,88.7%,61.2%,,70.3%,69.6%,64.6%,,67.3%

# — PubChem BioAssay (NCI)
